Screen size: about 16,000 compounds; about 4,000 (25%) were called active. Roughly 26% stayed inconclusive and do not appear here. Calls come from the whole dose curve; as a rule, active = well fitted curve in the direction sought with a large enough effect; inconclusive = small, poorly fitted or top-dose-only effect, or effect the other way; inactive = no such curve, though single readings can be large or run the other way. The list is a sample of the results.
Molecular target: Cytochrome P450 2C9 (Homo sapiens) (UniProt P11712)
Experiment: Cytochrome panel assay with activity outcomes
Conditions: recombinant CYP, pro-luciferin dealkylation, luminescence, p450-cyp2c9; series mostly up to 57.1 µM; activity, negative = inhibition: at the top concentration
% is set by controls: 0 for no effect and ±100 for the full control effect.

Cytochrome P450 2C9 (Homo sapiens), sequence (P11712 whole entry, looked up): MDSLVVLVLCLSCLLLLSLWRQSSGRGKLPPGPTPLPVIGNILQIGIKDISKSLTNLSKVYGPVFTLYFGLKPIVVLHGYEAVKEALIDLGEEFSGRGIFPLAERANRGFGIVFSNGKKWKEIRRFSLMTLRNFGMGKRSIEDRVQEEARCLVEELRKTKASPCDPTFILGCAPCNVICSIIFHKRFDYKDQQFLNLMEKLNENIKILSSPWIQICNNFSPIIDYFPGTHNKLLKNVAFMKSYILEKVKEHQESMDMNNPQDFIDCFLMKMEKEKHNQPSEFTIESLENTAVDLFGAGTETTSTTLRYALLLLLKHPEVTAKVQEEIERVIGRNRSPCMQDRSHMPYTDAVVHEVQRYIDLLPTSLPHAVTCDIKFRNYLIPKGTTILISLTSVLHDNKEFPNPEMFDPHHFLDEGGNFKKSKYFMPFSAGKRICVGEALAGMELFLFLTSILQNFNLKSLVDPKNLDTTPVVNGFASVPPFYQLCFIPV

Compound | AC50 | activity, negative = inhibition
O=C(c1cccc(F)c1)N1CCC2(CCN(Cc3nccs3)CC2)CC1 | 15.8 µM (active) | –
CN1CC(c2ccccc2)C2(COc3ccccc3C2=O)C12C(=O)Nc1ccccc12 (configuration not stated) | 3.98 µM (active) | –
O=C(O)C1CCCCC1C(=O)Nc1cc(Cl)ccc1Cl (configuration not stated) | – | -16% (inactive)
CS[C@@H](CC(=O)O)C(=O)O | – | -8.91% [at 11.4 µM] (inactive)
COc1ccc(C2=Nc3cccc4cccc(c34)N2)cc1 | – | -5.7% (inactive)
O=C(NCc1cccnc1)[C@@H]1[C@@H](C(=O)O)[C@H]2CC[C@@H]1O2 | – | -5.99% [at 11.4 µM] (inactive)
Cc1cnnn1-c1ccc(C(=O)CCl)cc1 | – | -4.42% (inactive)
Cc1ccc(S(=O)(=O)c2cc(C#N)c(=O)[nH]c2N)cc1 | 11.2 µM (active) | –
CCN1C(=O)[C@H]2[C@H]3[C@H](O)[C@H](O)C/C(=N/O[C@@H]4O[C@@H](COC(C)=O)[C@@H](OC(C)=O)[C@@H](OC(C)=O)[C@H]4OC(C)=O)[C@H]3CC[C@@H]2C1=O | – | 23.1% [at 11.4 µM] (inactive)
N#CC(C#N)=C(N)/C(C#N)=C/c1ccc(O)cc1 | – | 9.27% (inactive)
CNc1cc(-c2ccccc2C)ncn1 | – | 21.7% [at 2.29 µM] (inactive)
Cc1nn(C(=O)c2ccco2)c(C)c1Sc1ccc(Br)cc1 | 3.98 µM (active) | –
Nc1nonc1-n1nncc1-c1ccccc1 | – | -0.506% (inactive)
O=C(O)C1(Nc2ccc(Cl)cc2)CCCC1 | – | -21.4% [at 11.4 µM] (inactive)
COc1ccc2[nH]cc(CCNc3nc(-c4ccccc4CN(C)C)nc4ccccc34)c2c1 | – | 10.1% [at 2.29 µM] (inactive)
C=CCn1c(SCc2ccc(C(=O)Nc3ccccc3)cc2)nnc1-c1ccccc1 | 3.98 µM (active) | –
COc1cc(CNCc2ccccn2)ccc1OCc1ccc(Cl)cc1Cl | – | -15.6% (inactive)
O=c1cc(CSc2nnc(-c3cccnc3)n2-c2ccccc2F)nc2sccn12 | – | -21.9% (inactive)
OCCN1CCN(CCC=C2c3ccccc3Sc3ccc(Cl)cc32)CC1 | – | -0.458% [at 25.6 µM] (inactive)
COC(=O)CN(c1ccc(OC)cc1)S(=O)(=O)c1c(C)noc1C | 11.2 µM (active) | –
CN(C)C(=O)c1ccc(-c2cncnc2N2CCNCC2)cc1 | – | 7.11% [at 2.29 µM] (inactive)
O=C(Nc1cnc2ccccc2c1)c1cccc(-n2cnnn2)c1 | – | -14.6% (inactive)
CCOC(=O)c1ccc(NC(=O)COc2ccccc2OC)cc1 | 17.8 µM (active) | –
Cc1cccc[n+]1CC(=O)Nc1ccc([N+](=O)[O-])cc1Cl | – | 18% (inactive)
CN(C)CC/C=C1\c2ccccc2Sc2ccc(Cl)cc21 | – | -4.11% [at 25.6 µM] (inactive)
C[C@@]1(C(NC(=O)Cc2ccc(C(F)(F)F)cc2)c2ccc(-c3ccccc3)cc2)C[C@H]1C1CCCCC1 (some centres not stated) | – | 13.5% (inactive)
COC(=O)[C@@]1(Cc2ccccc2)[C@H]2c3cc(C(=O)N4CCCC4)n(Cc4cc(F)cc5c4OCOC5)c3C[C@H]2CN1C(=O)c1ccccc1 | 0.316 µM (active) | –

Reference: PubChem BioAssay AID1851 (National Center for Advancing Translational Sciences (NCATS), 2009)
